For 40 compounds, Potency and activity change, negative = cytotoxicity results are on record in PubChem BioAssay (Tox21).

Records with an inconclusive call do not appear. A call without a number means that no potency is given here. Unmarked numbers belong to inactive results. The source made the active and inactive calls. Calls come from the whole dose curve.
Potency is the fitted concentration of half-maximal effect.

A short description of the experiment: p53 small molecule agonists, cell-based qHTS assay with human liver microsomes: qHTS cell viability counter screen (AID 1963579). Note: nearly all actives have a fitted effect of over 45% in size. Conditions: p53RE-bla HCT-116 viability, ATP luminescence, 16 h, HLM; series mostly up to 66 µM. From the text:
National Center for Advancing Translational Sciences [NCATS]
Division of Preclinical Innovation [DPI]
U.S. Environmental Protection Agency [EPA]
National Institutes of Environmental Health Sciences [NIEHS]
National Toxicology Program [NTP]
U.S. Food and Drug Administration [FDA]
p53, a tumor suppressor protein, is activated following cellular insult, including DNA damage and other cellular stresses. The activation of p53 regulates cell fate by inducing DNA repair, cell cycle arrest, apoptosis, or cellular senescence. The activation of p53, therefore, is a good indicator of DNA damage and other cellular stresses. […] The activation of the reporter gene under culture conditions can be detected by fluorescence intensity. This cell line was used to screen the Tox21 10K compound library in the condition of presence of human liver microsomes and to identify agonists that activate the p53 signaling pathway after in vitro metabolic activation (Ooka et al., Archive of Toxicology 96:1975-1987, 2022).
Tox21 Assay Protocol Summary:
The p53RE-bla cells were dispensed at 4,000cells/3ul/well in 1536-well black-clear bottom plates. After the assay plates were incubated at 37 C, 5% CO2 incubator for 5 hours, 23 nL of compounds dissolved in DMSO, positive controls or DMSO only was transferred to the assay plate. Following compound addition, 3 uL of human liver microsomes (XenoTech, Kansas City, KS) at final concentration of 0.5 mg/mL and 1uL of B-Nicotinamide adenine dinucleotide 2'-phosphate (NADPH) at final concentration of 0.5 mg/mL were transferred to the assay plate. The plates were incubated at 37 C for 16 hours. 1 uL of LiveBLAzer detection mixture was added to each well and the plates were incubated at room temperature in the dark for 2 h. Fluorescence intensity at 460 and 530 nm emission and 405 nm excitation were measured by an Envision plate reader. For cell viability readout that measures cytotoxicity, 4 ul/well of CellTiter-Glo reagent was added into the assay plates using a Flying Reagent Dispenser. After 30 min incubation at room temperature, the luminescence intensity in the plates was measured using a ViewLux plate reader.
For orientation: qHTS replaces the single test concentration by a dilution series.
As to `O=C(Cc1ccccc1)OCCc1ccccc1`, the Potency result was “inactive”.
Still for that read-out and setting: the same measure for `COC(=O)N(C(=O)N1CO[C@@]2(C(=O)OC)Cc3cc(Cl)ccc3C2=N1)c1ccc(OC(F)(F)F)cc1`: “inactive”; for `CCOP(=S)(S)OCC`: “inactive”.
Same read-out and setting: the result for `CC(C)(C)c1ccc(CCOc2ncnc3ccccc23)cc1` reads “inactive”; that for `c1csc(-c2ccc(-c3cccs3)s2)c1`, “inactive”.
With `CCNP(=S)(OC)O/C(C)=C/C(=O)OC(C)C` (stereo not given), the Potency result was “inactive”.
For `CC(C)CBr`, the Potency result was “inactive”.
`CSC(C)(C)/C=N/O`: the Potency entry is “inactive”.
With `CC1(C)CCC(Cc2ccc(Cl)cc2)C1(O)Cn1cncn1` (stereo not given), the Potency was 45.8 µM (active).
For the compound `[Cl][Sb]([Cl])[Cl]`, the Potency result was “inactive”.
As for `COc1cc(C[C@@H](C)N)c(OC)cc1C`, the Potency entry was “inactive”.
Regarding `CC(C)CP(=S)(S)CC(C)C`, the Potency entry was “inactive”.
On to `NC(=O)C(Cl)Cl`, for which the Potency result was “inactive”.
Same read-out and setting: the result for `O=[N+]([O-])C(Br)Br` reads “inactive”; that for `CNCC(=O)c1ccc(O)c(O)c1`, “inactive”; that for `Cc1ccccc1CO[C@@H]1C[C@@]2(C(C)C)CC[C@]1(C)O2`, “inactive”.
Turning to `CC(=O)OCC1=C(C(=O)O)N2C(=O)[C@@H](N)[C@H]2SC1`, the activity change, negative = cytotoxicity is -9.53% [at 13.5 µM].
`CCCSC(=O)N(CCC)CCC`: the Potency entry was “inactive”.
The same measure, in the same setting: the result for `ClCC(Cl)Cl` reads “inactive”.
With `CCN[C@H](C)Cc1cccc(C(F)(F)F)c1`, the Potency result was “inactive”.
For `[O-][Cl+3]([O-])([O-])O`, the Potency result is “inactive”.
`CSC(=O)c1c(C(F)F)nc(C(F)(F)F)c(C(=O)SC)c1CC(C)C`: the Potency entry is “inactive”.
As to `CC(C)CC#N`, the Potency result is “inactive”.
`[Cl-].[Cl-].[Cl-].[Yb+3]`: the Potency result was “inactive”.
In the case of `CC1(C)[C@H](/C=C2\CCSC2=O)[C@@H]1C(=O)OCc1coc(Cc2ccccc2)c1`, the Potency result was “inactive”.
The same measure, in the same setting: the same measure for `CC1Sc2c(C(=O)O)c(=O)c3cc(F)c(N4CCNCC4)cc3n21` (stereo not given): “inactive”.
Take `[F][Sn]([c]1ccccc1)([c]1ccccc1)[c]1ccccc1`: the Potency was 2.29 µM (active).
Regarding `c1ccc2c(c1)cc1ccc3cccc4ccc2c1c34`, the Potency result was “inactive”.
With `O=c1[nH]c2ccccc2o1`, the Potency entry is “inactive”.
`CCCCS(=O)(=O)Cl`: the Potency result was “inactive”.
For `Oc1ccc2[nH]cc(CCCCN3CC=C(c4ccccc4)CC3)c2c1`, the Potency entry is “inactive”.
For `CCOC(=O)Cc1ccccc1`, the Potency result was “inactive”.
Consider `COc1cc(C[C@@H](C)N)c(OC)cc1Br`, for which the Potency entry was “inactive”.
Take `CCNc1nc(Cl)nc(NC(C)(C)C)n1`: the Potency result was “inactive”.
With `CC(C)CC(C)N` (stereo not given), the Potency entry was “inactive”.
For the compound `Oc1c(Cl)c(Cl)cc(Cl)c1Cl`, the Potency result was “inactive”.
With `CN(C)C1CSSSC1`, the Potency result was “inactive”.
The same measure, in the same setting: the same measure for `COC(C)(C)CCC[C@H](C)C/C=C/C(C)=C/C(=O)OC(C)C`: “inactive”; for `CCN(CC)C(=O)Cl`: “inactive”.
Consider `CC(C)N(Cc1ccccc1)C(=O)C(C)(C)C`, for which the Potency result was “inactive”.
